Earlier results on 29 compounds are cited in PubChem BioAssay AID977611.

Counter-ions that a name gives are not always drawn. Screen size: about 3,900 compounds; about 3,900 (100%) were called active. No cut-off is given here; in the data, nearly all actives have Kd up to about 4200 µM. The set was probably picked from earlier hits. This is one part of the list. Numbered stars: 1 amine (or outer) side, 2 acyl side, 3 side chain; on linkers, the order of the positions; unused ones are H or OH. Starred links: 1 amine or outer side, 2 acyl side, 3 side chain; linkers in the order of their positions; H or OH if unused. Where a SMILES comes first, the peptide text is derived from it. Non-standard residues stand in square brackets, D forms with d. Square brackets hold non-standard residues; d marks the D form. Residues, ends and D or L forms follow the SMILES beside them. Peptide text beside a SMILES is read from it. [ ]: non-standard residue; d: D form. * marks the point of attachment. X1 = O=C([C@H](Cc1ccc(O[P+](O)(O)O)cc1)N[*:1])[*:2]; Lys(Me3) = C[N+](C)(C)CCCC[C@H](N)C(=O)O; Orn(CH(NH2)2) = NC(N)NCCC[C@H](N)C(=O)O; Tfa = O=C(C(F)(F)F)*

As usually defined, the Kd is the constant that tells how readily two partners part at equilibrium.

This data set in a line: PubChem AID 977611. The following applies: PDB protein-ligand complexes, literature Kd.

As for `N#C/C(=C\c1ccncc1)C(=O)NCc1ccccc1`, the Kd (protein: RIO-type serine/threonine-protein kinase Rio1, PDB entry 4jin) is 2280 nM (active).

In the case of `C[N+](C)(C)CCCC[C@H](N)C(=O)N[C@@H](CCC(N)=O)C(=O)O` (H-[Lys(Me3)]-Gln-OH), the Kd (protein: Polycomb protein EED, PDB entry 3k26) is 400000 nM (active). As to `C[C@@H](O)[C@H](N)C(=O)N[C@@H](CCCC[N+](C)(C)C)C(=O)N[C@@H](CCC(N)=O)C(=O)O` (H-Thr-[Lys(Me3)]-Gln-OH), where the note is “protein: Os05g0196500 protein, PDB entry 4igq”, the Kd is 30100 nM (active).

As to `CSCC[C@H](NC(=O)[C@H](CC(C)C)NC(=O)CNC(=O)[C@@H](NC(=O)[C@H](CC(N)=O)NC(=O)[C@H](CCC(=O)O)NC(=O)[C@H](Cc1ccc(O[P+](O)(O)O)cc1)NC(=O)[C@@H](N)C(C)C)C(C)C)C(=O)O` (H-V[X1]ENVGLM-OH), the Kd (protein: Grb2 SH2 domain, pY-Clamp Ptpn11_pY580, PDB entry 4jmg) was 1.5 nM (active). For H-IGTDKELSDLLDFSAMFS-OH, the Kd (protein: eTAFH domain of AML1-ETO, PDB entry 2knh) was 7000 nM (active). For the compound H-TFKEVANAVKISASLM-OH, under “protein: Calmodulin, PDB entry 2mg5”, the Kd was 700 nM (active).

In the case of `CC[C@H](C)[C@H](NC(=O)[C@H](CC(=O)O)NC(=O)[C@H](Cc1ccccc1)NC(=O)[C@H](CC(C)C)NC(=O)[C@H](CC(=O)O)NC(=O)CNC(=O)[C@@H](NC(=O)[C@@H](NC(=O)[C@H](CCCCN)NC(=O)[C@H](CC(C)C)NC(=O)[C@H](CCCNC(N)N)NC(=O)[C@H](CCCNC(N)N)NC(=O)[C@H](CO)NC(=O)[C@H](CC(C)C)NC(=O)[C@H](CC(N)=O)NC(=O)[C@H](CCC(=O)O)NC(=O)[C@H](CCSC)NC(=O)[C@@H](N)[C@@H](C)O)C(C)C)[C@@H](C)O)C(=O)N[C@@H](CCSC)C(=O)O` (H-TMENLS[Orn(CH(NH2)2)][Orn(CH(NH2)2)]LKVTGDLFDIM-OH), the Kd (protein: M11, the BCL-2 Homolog of Murine Gamma-herpesvirus 68, PDB entry 3bl2) is 1580 nM (active). With `O=C(O)C1(O)C[C@@H](O)C(O)[C@H](O)C1` (stereo partly specified), the Kd by setting is: (protein: 3-dehydroquinate dehydratase (K170M mutation), PDB entry 4iuo) 230000 nM (active); (protein: 3-dehydroquinate dehydratase, PDB entry 4gui) 230000 nM (active). As to `OC[C@H]1O[C@@H](Oc2ccc3c(c2)Oc2cc(O)ccc2N3)[C@H](O)[C@@H](O)[C@H]1O`, the Kd (protein: PA-I galactophilic lectin, PDB entry 4lk7) was 9100 nM (active). With `CC(C)(C)OC(=O)N1CC(NC2NC(=O)c3cccnc3N2)C1` (stereo unspecified), under “protein: PLASMINOGEN ACTIVATOR INHIBITOR 1, PDB entry 4aqh”, the Kd is 290 nM (active). In the case of `Cc1nn(C)c2sc(C(=O)O)cc12`, the Kd (protein: Pantothenate synthetase (T2A, E77G mutation), PDB entry 4fzj) was 700000 nM (active). Regarding `CC(C)[C@H](NC(=O)[C@H](CO)NC(=O)[C@H](CCC(=O)O)NC(=O)[C@@H](N)CC(N)=O)C(=O)N[C@@H](CC(=O)O)C(=O)N[C@@H](Cc1ccc(O[P+](O)(O)O)cc1)C(=O)N[C@@H](CCCNC(N)N)C(=O)N[C@@H](C)C(=O)O` (H-NESVD[X1][Orn(CH(NH2)2)]A-OH), for the setting “protein: E3 ubiquitin-protein ligase CBL, PDB entry 3bux”, the dissociation constant (Kd) is 2360 nM (active). `CC(C)[C@H](NC(=O)[C@H](C)NC(=O)[C@@H](N)CCCNC(N)N)C(=O)N[C@@H](CCC(=O)O)C(=O)N[C@@H](CC(N)=O)C(=O)N[C@@H](CCC(N)=O)C(=O)N[C@@H](Cc1ccc(O[P+](O)(O)O)cc1)C(=O)N[C@@H](CO)C(=O)N[C@@H](Cc1ccccc1)C(=O)O` (H-[Orn(CH(NH2)2)]AVENQ[X1]SF-OH): the Kd (protein: CBL E3 ubiquitin protein ligase, PDB entry 1yvh) was 43 nM (active). `CC(C)[C@H](NC(=O)[C@@H](NC(=O)[C@@H](NC(=O)[C@H](CO)NC(=O)[C@H](Cc1ccc(O[P+](O)(O)O)cc1)NC(=O)[C@H](CCC(=O)O)NC(=O)[C@@H](NC(=O)[C@@H](NC(=O)[C@@H](N)CO)[C@@H](C)O)C(C)C)[C@@H](C)O)C(C)C)C(=O)N[C@@H](Cc1cnc[nH]1)C(=O)N[C@@H](CO)C(=O)O` (H-STVE[X1]STVVHS-OH): the Kd (protein: Suppressor of cytokine signaling 3(SOCS3), PDB entry 2hmh) is 70 nM (active).

As to `CC(C)C[C@H](NC(=O)[C@H](CC(C)C)NC(=O)[C@H](CCCCN)NC(=O)[C@H](CCCNC(N)N)NC(=O)[C@H](C)NC(=O)[C@@H]1CCCN1C(=O)[C@H](CC(=O)O)NC(=O)[C@H](Cc1ccc(O)cc1)NC(=O)[C@H](C)N)C(=O)O` (H-AYDPA[Orn(CH(NH2)2)]KLL-OH), the Kd (protein: ALIX Bro1-V domains (KK268, 269YY mutant), PDB entry 2xs8) was 24500 nM (active). On to H-AAIFYLAG-OH, for which, for the setting “protein: HIV-1 protease, PDB entry 2nxd”, the Kd is 2200 nM (active).

As to H-AASFIDAKKMP-OH, for the setting “protein: coatomer alpha subunit, PDB entry 4j8g”, the Kd is 64500 nM (active).

For H-ADLIAYFKAATKF-OH, where the note is “protein: T cell receptor (TCR), PDB entry 1r5w”, the Kd was 2900 nM (active). H-TIYNTTLKY-NH2: the Kd (protein: anti-human cytomegalovirus antibody 8f9, PDB entry 3eyf) was 94 nM (active). For H-ADLIAYPKAATKF-OH, the Kd (protein: T cell receptor (TCR), PDB entry 1r5v) was 33000 nM (active). Turning to `CC[C@H](C)[C@H](NC(=O)[C@H](Cc1c[nH]c2ccccc12)NC(=O)[C@H](CCC(=O)O)NC(=O)[C@H](CC(N)=O)NC(=O)[C@@H](N)CO)C(=O)N[C@@H](CCC(N)=O)C(=O)N1CCC[C@H]1C(=O)N[C@@H](CCCNC(N)N)C(=O)N[C@@H](CC(C)C)C(=O)N1CCC[C@H]1C(=O)N[C@H](C=O)CCC(N)=O` (H-SNEWIQP[Orn(CH(NH2)2)]LPQ-aldehyde), where the note is “protein: Ephrin type-B receptor 2, PDB entry 2qbx”, the equilibrium dissociation constant (Kd) is 6000 nM (active).

Regarding `CC[C@H](C)[C@H](NC(=O)[C@H](CCCCNC(=O)C(F)(F)F)NC(=O)[C@H](CO)NC(=O)[C@@H](NC(=O)[C@@H]1CCCN1C(=O)[C@H](Cc1c[nH]c2ccccc12)NC(=O)[C@@H](N)CCCN=C(N)N)[C@@H](C)O)C(=O)O` (H-RWPTSK(Tfa)I-OH), for the setting “protein: Golgi-associated PDZ and coiled-coil motif-containing protein CAL PDZ (CALP) domain, PDB entry 4nmt”, the Kd was 14100 nM (active).

Consider `CC[C@H](C)[C@H](NC(=O)[C@@H](NC(=O)[C@H](CO)NC(=O)[C@@H](NC(=O)[C@@H]1CCCN1C(=O)[C@H](CCCCNC(C)=O)NC(=O)[C@H](CCCN=C(N)N)NC(=O)[C@H](CO)NC(=O)[C@H](CC(N)=O)NC(=O)[C@H](C)N)[C@@H](C)O)[C@@H](C)CC)C(=O)O`, for which, where the note is “protein: Golgi-associated PDZ and coiled-coil motif-containing protein CAL PDZ (CALP) domain, PDB entry 4nmr”, the Kd is 298000 nM (active).

Take `CC[C@H](C)[C@H](NC(=O)[C@@H](NC(=O)[C@H](CO)NC(=O)[C@@H](NC(=O)[C@H](CCCCNC(C)=O)NC(=O)[C@H](Cc1c[nH]c2ccccc12)NC(=O)[C@H](CCCN=C(N)N)NC(=O)[C@H](CO)NC(=O)[C@H](CC(N)=O)NC(=O)[C@H](C)N)[C@@H](C)O)[C@@H](C)CC)C(=O)O`: the Kd (protein: Golgi-associated PDZ and coiled-coil motif-containing protein CAL PDZ (CALP) domain, PDB entry 4nmq) is 32300 nM (active). As to H-RWPTSK(Ac)I-OH, the equilibrium dissociation constant (Kd) (protein: Golgi-associated PDZ and coiled-coil motif-containing protein CAL PDZ (CALP) domain, PDB entry 4nmo) was 14900 nM (active).

Consider `CC[C@H](C)[C@H](NC(=O)[C@@H](NC(=O)[C@H](CO)NC(=O)[C@@H](NC(=O)[C@@H]1CCCN1C(=O)[C@H](Cc1c[nH]c2ccccc12)NC(=O)[C@H](CCCNC(N)N)NC(=O)[C@H](CO)NC(=O)[C@H](CC(N)=O)NC(=O)[C@H](C)N)[C@@H](C)O)[C@@H](C)CC)C(=O)O`, for which the Kd (protein: Golgi-associated PDZ and coiled-coil motif-containing protein, PDB entry 4e34) is 970 nM (active). Take `C[C@@H](O)[C@@H](C=O)[C@H]1CC(S)=C(C(=O)O)N1`: the Kd (protein: Probable L,D-transpeptidase LdtA, PDB entry 4jmx) was 62.1 nM (active). `CC1=C(/C=C/C(C)=C/C=C/C(C)=C/CO)C(C)(C)CCC1`: the Kd (protein: bovine beta-lactoglobulin, PDB entry 1gx8) is 430 nM (active). For `C/C=C(C)/C=C/C=C(C)/C=C/C1=C(C)CCCC1(C)C`, the Kd was 162 nM (active) (protein: Cellular retinoic acid-binding protein 2 (R111K, R132L, Y134F, T54V, R59W mutation), PDB entry 4i9s) and 112 nM (active) (protein: Cellular retinoic acid-binding protein 2 (R111K, R132L, Y134F, T54V, R59W, A32W mutation), PDB entry 4i9r).
